HMGR II inh – inhibitors of class II HMG-CoA reductase from Enterococcus faecalis | purified E. faecalis HMGR, NADPH absorbance 340 nm kinetic | inhibition, % at 10 µM | 190,000 compounds, 0.41% hits | AID 1066;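 active = inhibition above a set limit, the median over all tested compounds plus 3 SD, cut at about 9.5% in these data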;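 also: enzyme runs in reverse so mevalonate oxidation gives rising NADPH absorbance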
NCF1 inh – inhibitors of human p47phox binding | p47phox/p22phox peptide binding, fluorescence polarization, 2 h | P14598 | inhibition, % at 24.7 µM | 220,000 compounds, 0.53% hits;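 active = inhibition above about 30%, limit read from the data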
dFosB act-1 – activators of mouse delta FosB homodimer. P13346. 340,000 compounds, 0.99% hits. purified delta FosB, TAMRA-CDK5 oligo fluorescence polarization; percent of positive-control signal above neutral wells. activation, % at 25 µM. AID 493131;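 active = mean activation above about 17%, with every replicate also reaching it, limit read from the data, passing the limit was not always enough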
14-3-3 Bad inh – disrupts binding of bovine 14-3-3 zeta to phospho-Bad peptide; AID 781; inhibition, % at 21.7 µM; 220,000 compounds, 0.71% hits; TR-FRET 14-3-3zeta/Dy647-pBad peptide displacement, 1 h; P63103;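 active = inhibition above about 70%, limit read from the data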
Target sequence (P63103 whole entry, looked up): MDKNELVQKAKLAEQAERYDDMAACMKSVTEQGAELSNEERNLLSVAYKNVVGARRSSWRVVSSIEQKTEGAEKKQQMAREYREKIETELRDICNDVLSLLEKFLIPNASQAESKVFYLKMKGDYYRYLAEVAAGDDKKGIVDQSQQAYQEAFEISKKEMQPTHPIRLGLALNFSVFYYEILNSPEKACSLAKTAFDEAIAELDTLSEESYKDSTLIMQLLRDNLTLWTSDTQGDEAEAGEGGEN
dFosB act-2 – delta FosB (mouse) homodimer activation; shares compounds with dFosB act-1; purified delta FosB, TAMRA-CDK5 oligo fluorescence polarization; normalised: neutral wells 0, positive control 100; activation, % at 24.9 µM; 2,400 tested, under 10 active;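 active = highest replicate activation at or above 34% and every replicate reaching that threshold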;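 also: higher polarization means more probe DNA bound by delta FosB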
A number is an active result; 0 = inactive; - = no result given. In the library only some 1.9% were active in any assay of this set; here they are far more common.

SMILES	HMGR II inh	NCF1 inh	dFosB act-1	14-3-3 Bad inh	dFosB act-2
Nc1nonc1-n1nnc(C(=O)N/N=C/c2cccc(F)c2)c1-c1ccc2c(c1)OCO2	-	-	37.3	-	0
Cc1ccc(C)c(Nc2nn3c(=O)c4ccc(C(=O)NCc5cccnc5)cc4nc3s2)c1	-	-	98.7	-	0
Cn1c(=S)ccc2ccccc21	0	0	0	0	-
COc1ccc(-n2c(N3CCN(C)CC3)nc3sc4c(c3c2=O)CCCCC4)cc1	0	0	0	0	-
CSc1nc2ccc3nc(NC(=O)c4ccc(Cl)s4)sc3c2s1	0	0	0	0	-
O=C(Cc1ccccc1)Nc1ccc2oc(-c3cccnc3)nc2c1	0	0	22.1	0	0
CCc1nnc(NC(=O)CSc2nc3c(C)cccc3[nH]2)s1	0	0	0	0	-
O=C(Nc1ccc2c(c1)COC2=O)c1ccc(Cl)c(Cl)c1	-	-	38	-	0
CC1CC(C)CN(S(=O)(=O)c2ccc3c(c2)oc(=O)n3CC(=O)N(C)Cc2ccccc2)C1 (stereo not drawn)	-	-	47	-	0
COc1cc(-c2nc(-c3ccc(NC(=O)c4ccc5c(c4)OCO5)cc3)no2)cc(OC)c1OC	0	0	43	0	0
Cc1nn(C)cc1/C=N/NC(=S)Nc1ccc(Cl)cc1Cl	0	0	34	0	0
O=C1Nc2ccccc2O/C1=C\c1c(F)cccc1Cl	-	-	25	-	0
N#C/C(=C\c1ccc(N2CCCCC2)o1)C(N)=O	0	0	0	0	-
N#C/C(=C\c1c(N2CCN(Cc3ccccc3)CC2)nc2ccccn2c1=O)S(=O)(=O)c1ccccc1	-	-	32	-	0
CC1(C)OC(c2ccccc2)=C/C(=C/C=Nc2ccccc2)O1	0	0	0	0	-
COCCCn1c(=O)/c(=C\c2ccccc2OC(F)F)s/c1=C(/C#N)C(=O)NCCOC	-	0	0	0	-
CC(=O)Nc1ccc2nc(NC(=O)COc3cccc(C)c3)sc2c1	0	0	46.9	0	0
Cc1c(C(=O)OC/C(O)=C(\C#N)c2nc3ccccc3[nH]2)oc2ccccc12	-	0	45	0	0
O=c1c2ccc(Cl)cc2[nH]c(=S)n1Cc1cccnc1	0	0	20	0	0
O=C(CC(NC(=O)c1ccccc1Cl)c1ccccc1)NCCc1ccc(Cl)cc1 (stereo not drawn)	0	0	24.9	0	0
COc1ccc(/C=N/NC(=O)c2ccccc2NC(=O)c2ccco2)c(OC)c1	-	0	84	0	0
Cc1[nH]nc2nc(SCC(=O)NC3CCCCC3)n(-c3ccc(Br)cc3)c(=N)c12	-	-	52	-	0
COc1cccc(C(=O)NC2CCCc3ccccc32)c1OC (stereo not drawn)	-	-	0	-	-
CCOC(=O)c1cc(-c2ccccc2)nn1CC1CC(c2cccc([N+](=O)[O-])c2)=NO1 (stereo not drawn)	-	-	0	-	-
Cc1ccc(-c2nc(SCC(=O)c3c(N)n(C)c(=O)n(C)c3=O)n[nH]2)cc1	0	0	32.3	0	0
SMILES	HMGR II inh	NCF1 inh	dFosB act-1	14-3-3 Bad inh	dFosB act-2
O=C(N/N=C/c1ccncc1)c1cccc(NC(=O)c2ccc(Cl)cc2)c1	0	0	41	0	0
CCn1c2ccc(OC)cc2c2nc3ccccc3nc21	0	0	-	0	-
COc1ccc(/C=N/NC(=O)c2cc(-c3ccccc3)nc3ccccc23)c(OC)c1	-	-	23	-	0
O=C(N/N=C/c1ccc(-c2cccc(C(F)(F)F)c2)o1)c1ccccc1O	0	0	32	0	0
Cc1ccc2c(C)nc(Nc3nc(CSc4nc5ccccc5s4)cc(=O)[nH]3)nc2c1	-	-	0	-	-
NC(N)=NC(=O)c1nc(Cl)c(N2CCCCCC2)nc1N	-	-	26.5	-	0
O=C(Nc1ccc(CN2CCOCC2)cc1)c1ccc(Br)o1	-	-	0	-	-
CC(=O)Nc1ccc(NC(=O)C(=O)NCC(c2ccco2)N2CCc3ccccc3C2)cc1 (stereo not drawn)	-	-	22.3	-	0
CCC(=O)Nc1cc2c(cc1C(=O)CC)OCCO2	0	0	0	0	-
CC1CCCCN1C(=S)NC(=O)c1ccccc1 (stereo not drawn)	-	-	0	-	-
Oc1ccc(C=NC2CCCCC2)c(O)c1	0	0	0	0	-
O=c1[nH]ncn1-c1ccccc1C(F)(F)F	0	0	0	0	-
